# Experimental data: PubChem BioAssay (Tox21)
# Records with an inconclusive call do not appear. Where a call stands in place of a potency, no number is given. Activity calls are given as the source filed them. Calls come from the whole dose curve; as a rule, active = well fitted cell-killing curve with a large enough effect in the repeat runs; inconclusive = weak or mixed curves, or effect the other way; inactive = flat fitted curve, though single readings scatter.
# Test: qHTS assay to identify small molecule antagonists of the estrogen receptor alpha (ER-alpha) signaling pathway using the BG1 cell line in the presence of 0.1 nM 17-beta-estradiol - cell viability counter screen (AID 1259241); note: nearly all actives have a fitted effect of over 40% in size
# Details: VM7Luc4E2 (BG1) viability, CellTiter-Fluor protease, 22 h, 0.1 nM estradiol agonist added; series mostly up to 92.4 µM
# Source text: National Center for Advancing Translational Sciences [NCATS]
# NIH Chemical Genomics Center [NCGC]
# U.S. Environmental Protection Agency [EPA]
# National Institutes of Environmental Health Sciences [NIEHS]
# National Toxicology Program [NTP]
# U.S. Food and Drug Administration [FDA]
# Estrogen receptor (ER), a member of the nuclear hormone receptor plays an important role in development, metabolic homeostasis and reproduction. Two subtypes of ER, ER-alpha and ER-beta, have similar expression patterns with some uniqueness in both types. Endocrine disrupting chemicals (EDCs) and their interactions with steroid hormone receptors like ER causes disruption of normal endocrine function. Therefore, it is important to understand the effect of environmental chemicals in ER signaling pathway. For identifying ER antagonists, VM7Luc4E2 cell line was used to screen against Tox21 compound libraries.
# VM7Luc4E2 cell line (provided by Denison MS, University of California) endogenously express full-length ER-alpha and is stably transfected with a plasmid containing four estrogen responsive elements (ERE) upstream of a luciferase reporter gene. The current screening for identification of ER-alpha inhibitors against Tox21 compound libraries used lower concentration (0.1 nM) of 17beta-Estradiol as a stimulator. The cytotoxicity of the Tox21 compound libraries against VM7Luc4E2 cell line was tested by measuring live-cell protease activity using CellTiter-Fluor assay in the same wells.
# Tox21 Assay Protocol Summary:
# VM7Luc4E2 cells were cultured in phenol red free assay medium containing 10% charcoal stripped FBS for 5 days prior to the assay. The cells were dispensed at 4,000 cells/well in 4 uL of assay medium into white wall/solid-bottom 1536-well plates (Corning Life Sciences, Corning, NY) using a Multidrop Combi (ThermoFisher Scientific, Waltham, MA) dispenser. After the assay plates were incubated at 37C and 5% CO2 for 24 hr, 23 nL of compounds dissolved in DMSO, positive controls or DMSO only was transferred to the assay plates by a Pintool station (Kalypsys, San Diego, CA). The transfer of compounds was followed by the addition of 1 uL of 0.1 nM (final concentration) agonist (17beta-Estradiol)/assay medium using a Flying Reagent Dispenser (FRD, Aurora Discovery, San Diego, CA). The plates were incubated at 37C and 5% CO2 for 22 hr. For cytotoxicity assay, 1 uL of CellTiter-Fluor reagent (Promega Corporation, Madison, WI) was added to each well using the FRD and after 30 min incubation at 37C and 5% CO2, The fluorescence intensity was measured using ViewLux plate reader (PerkinElmer, Shelton, CT).
# Potency is the fitted concentration of half-maximal effect.
Compound,Potency,"activity change, negative = cytotoxicity"
CC(=O)c1ccc(C(C)=O)cc1,inactive,–
CCCCOC(=O)CO,inactive,–
S=c1nccc[nH]1,inactive,–
CCO[Si](OCC)(OCC)OCC,inactive,–
CCC(CC)(CC(=O)Nc1cccc(/C=C/c2nc(C3CCC3)cs2)c1)C(=O)O,inactive,–
C/C=C/C=C/COC(=O)C(C)C,inactive,–
[Cu+],inactive,–
O=C(O)c1cc(-c2ccc(F)cc2F)ccc1O,inactive,–
CC1(C)CC(O)CC(C)(C)N1,inactive,–
Cc1cc(-n2nc3ccc(Cl)cc3n2)c(O)c(C(C)(C)C)c1,inactive,–
Nc1nc(N)nc(-c2cc(Cl)ccc2Cl)n1,inactive,–
C#Cc1ccc(-c2ccccc2F)cc1,inactive,–
CCCCC/C=C\C/C=C\CCCCCCCC(=O)O,inactive,–
Cc1cc(C(C)(C)C)c(O)c(C)c1Cn1c(=O)n(Cc2c(C)cc(C(C)(C)C)c(O)c2C)c(=O)n(Cc2c(C)cc(C(C)(C)C)c(O)c2C)c1=O,inactive,–
COC(=O)C1=C(C)NC(C)=C(C(=O)OCCN2CCN(C(c3ccccc3)c3ccccc3)CC2)C1c1cccc([N+](=O)[O-])c1 (stereo not given),inactive,–
Cc1c(C)c2c(c(C)c1OC(=O)c1cccnc1)CC[C@@](C)(CCC[C@H](C)CCC[C@H](C)CCCC(C)C)O2,inactive,–
COC(C)=O,inactive,–
OC[C@@H](O)[C@@H](O)CO,inactive,–
O=C1CCCCCCCCCCCCCCCO1,inactive,–
c1ccsc1,inactive,–

Compound,Potency,"activity change, negative = cytotoxicity"
COC(=O)Nc1nc2ccc(C(=O)c3ccccc3)cc2[nH]1,inactive,–
Clc1nnc(Cl)c2ccccc12,inactive,–
CC[N+](CC)(CC)CCOC(=O)C(C1CCCC1)C1CCCC1,inactive,–
O=[N+]([O-])c1ccc(F)c(Cl)c1,inactive,–
CCCNCCC,inactive,–
COc1ccc(NC(=O)CC(C)=O)cc1,inactive,–
Cc1cccc2cccnc12,inactive,–
O=C1OC2(c3ccc(O)cc3Oc3cc(O)ccc32)c2ccc(N=C=S)cc21,inactive,–
O=C1c2ccccc2C(=O)N1SC1CCCCC1,inactive,–
CCC(=O)C(=O)CC,inactive,–
Cc1cc(C(C#N)c2ccc(Cl)cc2)c(Cl)cc1NC(=O)c1cc(I)cc(I)c1O (stereo not given),inactive,–
CCCC(=O)OC(C)(C)Cc1ccccc1,inactive,–
CCCC(=O)OCCc1ccccc1,inactive,–
CC[C@H](C)COC(=O)/C=C/c1ccc(N=Cc2ccc(OC)cc2)cc1,inactive,–
CC1=CCC(=C(C)C)CC1,inactive,–
CC(C)(C)CC(C)(C)c1ccc(Nc2ccc(C(C)(C)CC(C)(C)C)cc2)cc1,–,4% [at 8.39 µM] (inactive)
CC(C)OC(=O)C(O)(CC(=O)O)CC(=O)O,inactive,–
C=CCn1c(=O)n(CC=C)c(=O)n(CC=C)c1=O,inactive,–
O=S(=O)(O)c1ccc(N=Nc2c(O)ccc3ccccc23)cc1,54.5 µM (active),–
CN1CCCCC1CCN1c2ccccc2Sc2ccc(S(C)=O)cc21 (stereo not given),inactive,–
